SMILES strings stand for the structures. The campaign covered roughly 38,000 compounds. About 1,200 (3.2%) showed an effect of 50% or more. The median lay at about -58%. The entries come from a sample that favours strong results as a whole.

This assay relates to Plasmodium falciparum. In words: Calibr Malaria Delayed Death Assay SOP. Conditions: concentration 4.99e-06 (unit not given; other assays of the set use mol/L). It is filed as functional, organism-based. Also noted: scale not given: in the data most compounds retested in dose-response had high values.
For `Cn1[nH]c(Br)c2/c(=N\CCN)ncnc1-2`, the “Percent Effect” value was -80.01%.

Take `CN(C)C(=O)CN1CCOCC2(CCN(c3ncc(F)cn3)CC2)C1.O=C(O)C(F)(F)F`: the “Percent Effect” value came out at -87.82%.

On to `CCC(C)N(Cc1ccc(C)cc1)Cc1c[nH]c(C)n1` (stereo not given), for which the “Percent Effect” value is given as 77.78%.

For the molecule `CN1Cc2cc(F)ccc2N(CC(C)(C)O)CCC1=O`, the “Percent Effect” value is reported as -102.4%.

As to `CCCNCc1ccc(-c2cc(N)nc3[nH]ccc23)cc1`, the “Percent Effect” value worked out at 71.86%.

For `O=C(CN1CCCC(Cn2cncn2)C1)NCCc1cccs1` (stereo not given), the “Percent Effect” value is on record as -76.44%.

On to `CCOCc1nc2c(c(NC(CC)c3cccnc3)n1)CCNCC2` (stereo not given), for which the “Percent Effect” value is reported as -63.2%.

Take `CC(C)NC(=O)c1cc2c(s1)CCN2c1ncccn1`: the “Percent Effect” value was -26.36%.

As to `Cc1nnc(NCC2(c3ccccc3)CCOCC2)c(C#N)c1C`, the “Percent Effect” value is on record as 3.02%.

Turning to `CC(C)[C@@H]1CN(C(=O)CN(C)Cc2ccccc2)C[C@H]1C(=O)O`, the “Percent Effect” value is on record as -22.97%.

In the case of `CN1[C@H](CN2CCCC2)C[C@@H]2CN(Cc3ccoc3)CC[C@@H]21.O=C(O)C(F)(F)F.O=C(O)C(F)(F)F.O=C(O)C(F)(F)F`, the “Percent Effect” value is listed as 57.43%.

As to `CCc1nc(N2CCC3(CCC(=O)N(Cc4ccncc4)C3)CC2)no1`, the “Percent Effect” value is -12.44%.

For the molecule `O=C(c1cccc(CNS(=O)(=O)c2ccccc2F)c1)N1CCCC1`, the “Percent Effect” value is -96.06%.

Consider `CNS(=O)(=O)CCCN1CCCN(Cc2ccccc2)CC1C` (stereo not given), for which the “Percent Effect” value amounted to 57.31%.

In the case of `COc1ccc(C(O)CN2CC(n3cc(C)cn3)C2)cc1` (stereo not given), the “Percent Effect” value is 19.27%.

Regarding `CCc1ncc2c(n1)CN(c1nccc(C3CCCC3)n1)C2`, the “Percent Effect” value was -48.7%.

On to `CCOCCN1CCN(CC(O)c2cc(Cl)ccc2Cl)CC1` (stereo not given), for which the “Percent Effect” value was determined as 77.57%.

In the case of `CCn1nnc2c1C(COCCN(C)C)CN(Cc1ccco1)C2.O=C(O)C(F)(F)F.O=C(O)C(F)(F)F` (stereo not given), the “Percent Effect” value is on record as -73.97%.

With `COCCN(C)[C@@H]1c2ccccc2C2(CCNCC2)[C@H]1O`, the “Percent Effect” value is reported as -111.9%.

Take `CCc1cc(CNC(=O)N(C2CC2)C(C)c2ccco2)on1` (stereo not given): the “Percent Effect” value amounted to -36.38%.

For the molecule `Cc1nc(CN2CCCn3c(nc(Cn4cncn4)cc3=O)C2)cs1.O=C(O)C(F)(F)F`, the “Percent Effect” value is recorded as -37.93%.

In the case of `N#CC1CCCN(c2nc(-c3ccccc3)nc3c2CCNCC3)C1` (stereo not given), the “Percent Effect” value is on record as 79.11%.

Consider `CC(C)C1CCCN1C(=O)c1ccc(-n2ncc(C#N)c2N)cc1` (stereo not given), for which the “Percent Effect” value is 71.17%.

Turning to `Cn1c2ccc(F)cc2c2ncn(CCN3CCOCC3)c(=O)c21`, the “Percent Effect” value is recorded as -139.8%.

For `Cc1c(C(=O)NCCCC(N)=O)sc2ccc(F)cc12`, the “Percent Effect” value is -72.75%.

Turning to `CCC(=O)N1CCC2(CC1)CC(CC(=O)NC1CC1)c1ccccc1O2` (stereo not given), the “Percent Effect” value is given as -119.5%.

As for `c1ccc(-c2cc(CN3C[C@H]4CC[C@H]3C4)on2)cc1`, the “Percent Effect” value was 2.742%.

Take `NC(=O)c1cc(NC(=O)NCCc2cc(F)cc(F)c2)ccc1F`: the “Percent Effect” value is -73.47%.

With `COc1cccc(CNc2cc(C)nc(-c3ccncc3)n2)c1OC`, the “Percent Effect” value was determined as 88.78%.

For `O=C(Cn1ccc2ccc(F)cc21)NC[C@@H]1CCCN2CCCC[C@H]12`, the “Percent Effect” value is recorded as 36.3%.

As for `CCC[C@H]1CN(S(=O)(=O)c2cc(C)ccc2C)C[C@@H]1N`, the “Percent Effect” value came out at 67.41%.

`CC(=O)NCCC1CCCCN1S(=O)(=O)c1cccc(C#N)c1` (stereo not given): the “Percent Effect” value is -38.39%.

Consider `CN1CCN(S(=O)(=O)c2cccc(C#N)c2)c2ccc(F)cc21`, for which the “Percent Effect” value is recorded as -39.03%.

Turning to `O=C(c1cccnc1)N1CCC2(CC1)CN(c1ccccn1)CCO2`, the “Percent Effect” value is on record as -57.82%.

Take `CCCC(NC(=O)c1ccc(C)cc1C)c1nnn[nH]1` (stereo not given): the “Percent Effect” value is listed as -70.8%.

As for `CC(=O)NCC1CCCN(Cc2nc(Cc3ccccc3F)no2)C1` (stereo not given), the “Percent Effect” value is listed as -62.96%.

As for `COc1ccc(OC)c(CN2CCC(c3cc(O)nc(C)n3)C2)c1` (stereo not given), the “Percent Effect” value was determined as -6.514%.

Consider `CC(=O)Nc1ccc(CN(C)Cc2snnc2C)cc1`, for which the “Percent Effect” value is given as -153.1%.

For `CC(C)[C@@H]1CN(Cc2ccccn2)C[C@H]1NS(=O)(=O)N(C)C`, the “Percent Effect” value is -49.07%.

On to `Cc1cccc(CN(Cc2cccnc2)C2CC(C)(C)NC(C)(C)C2)n1.O=C(O)CC(O)(CC(=O)O)C(=O)O`, for which the “Percent Effect” value is 40.19%.

As to `Cc1ccsc1CN(CCCC(F)(F)F)Cc1ccccn1`, the “Percent Effect” value is -90.49%.

As for `Cc1ccc(CNC2CCN(CCc3ccncc3)CC2)s1`, the “Percent Effect” value is -5.622%.

Regarding `Cc1n[nH]cc1CNC1CCN(c2cccc(C(F)(F)F)c2)CC1`, the “Percent Effect” value is on record as 62.67%.

For the molecule `Cc1ccc(S(=O)(=O)NCC2CNCCOC2)cc1Cl` (stereo not given), the “Percent Effect” value was 47.92%.

`O=C(CCn1cccc1)N1CCc2[nH]nc(COc3ccccc3)c2C1`: the “Percent Effect” value is recorded as -21.18%.

Turning to `Cc1nc(CSCc2ccc(OCC(F)(F)F)nc2)no1`, the “Percent Effect” value was -117.9%.

For `O=C1CC(c2ccncc2)c2c(c(C(=O)O)cn2-c2ccccc2)N1` (stereo not given), the “Percent Effect” value is given as -138.8%.

`Cn1ccnc1CN1CCC(Cn2cc(-c3ccncc3)nn2)CC1`: the “Percent Effect” value is -74.11%.

For the molecule `Cc1nc[nH]c1CN1CCC(C2CCN(CCc3ccccc3)C2)CC1` (stereo not given), the “Percent Effect” value was 9.569%.

Take `NC(=O)C(NC(=O)COC1CCCC1)c1ccccc1` (stereo not given): the “Percent Effect” value was -14.18%.

With `Cc1nc(C(=O)N(C)CC2CC2)nn1-c1ccccc1C(C)C`, the “Percent Effect” value was -82.1%.

On to `c1cnc2ccc(C[C@@H]3CC[C@H](CN4CCCOCC4)O3)cc2c1`, for which the “Percent Effect” value was 56.67%.

`NC(=O)c1ccc(CN2CCC(N3CCCC3)CC2)cc1`: the “Percent Effect” value is listed as -126.8%.

Turning to `Cc1nc2c(c(NC3CCN(Cc4cccnc4)CC3)n1)CCNCC2`, the “Percent Effect” value is -53.07%.

Take `Cc1nn(Cn2ccc(C(=O)N3CCOCC3)n2)c(C)c1Cl`: the “Percent Effect” value amounted to -94.44%.

For the molecule `CC(=O)c1cn(CCC(=O)Nc2c3c(nn2C)CSC3)c2ccccc12`, the “Percent Effect” value was 26.69%.

For the molecule `CC(C)C(=O)NC1CCN(c2cccc(OC(F)(F)F)c2)C1=O` (stereo not given), the “Percent Effect” value stood at -46.04%.

Turning to `CC(C)Cn1ncc(C(=O)NS(=O)(=O)c2ccccc2)c1C1CC1`, the “Percent Effect” value is on record as -129.8%.

Consider `COCCSCC(=O)NCc1ccc(N(C)C)cc1`, for which the “Percent Effect” value is -84.72%.

Consider `O=C(c1csc(C2CC2)n1)N1CCCCC1Cn1cccn1` (stereo not given), for which the “Percent Effect” value stood at -84.46%.

As for `CCCn1ccnc1CN1CCc2[nH]cnc2C1Cc1ccccc1` (stereo not given), the “Percent Effect” value is 64.79%.

`O=C(CN1CCOc2ccc(Cl)cc21)NCCCn1ccnc1`: the “Percent Effect” value was -34.55%.

`CC(C)CCN1C2(CCN(C(=O)C3(C)CC3)C2)c2ccccc2S1(=O)=O` (stereo not given): the “Percent Effect” value is given as -11.02%.

Take `CS(=O)(=O)c1ccc(NC(=O)NC2(c3cccc(F)c3)CC2)cc1`: the “Percent Effect” value was -42.46%.

As for `Clc1ccc(C2(CNC3=NCCN3)CCCCC2)cc1.I`, the “Percent Effect” value is on record as 89.77%.

With `Cc1nnsc1C(=O)NCc1cccnc1N(C)Cc1ccccc1`, the “Percent Effect” value was -61.52%.

For the molecule `COc1cc2nc(NCc3cc(C)on3)nc(N)c2cc1OC`, the “Percent Effect” value turned out to be 61%.

For `O=C(O)C(F)(F)F.O=C(O)C(F)(F)F.O=C(O)C(F)(F)F.c1cc(CN2CCCC23CCCN(Cc2ccoc2)C3)ccn1` (stereo not given), the “Percent Effect” value is reported as -115.9%.

With `Cl.O=C1NC2(CCNCC2)CC1c1ccccc1` (stereo not given), the “Percent Effect” value was determined as -140.8%.

For `Cc1cccc(NC(=O)C(C)Oc2ccc3c(c2)OCO3)n1` (stereo not given), the “Percent Effect” value is given as -110.7%.

(Values after ChEMBL document CHEMBL3988442, “University of Dundee, Small-Polar-MMV Screening Library” (2021).)
